The source of these data is paper PMC8384837, “Expanding the binding specificity for RNA recognition by a PUF domain”.

What all share (assay): yeast three-hybrid, YBZ-1, SC-Leu-His + 0.5 mM 3-AT, 4 days
What all share (conditions): tags: N-Gal4 AD-HA kept; label: inside an RPR1-promoter hybrid RNA with tandem MS2 sites; ssRNA

Assay [1] has as its target PUM1 PUF domain R1-GIR (Homo sapiens, UniProt Q14671 828-1176, S863G;R864I;Q867R). Summed up: (§1)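 Matching RNA elements and Pumilio-1 PUF domain libraries, randomized at the three base-contacting residues of every repeat, were co-expressed from a centromeric plasmid in strain YBZ-1 (LexA–MS2 coat fusion, HIS3 reporter). The repeat regions were PCR-amplified and Illumina-sequenced from cells grown four days on SC-Leu (input) or SC-Leu-His + 0.5 mM 3-AT (selection). The interaction score is the log change in variant frequency from input to selection. It is computed in log2, with a pseudocount of 1 for absent variants.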

Assay [2] has as its target PUM1 PUF domain R1-KIM (Homo sapiens, UniProt Q14671 828-1176, S863K;R864I;Q867M). The procedure, abridged:
as §1

Assay [3] deals with PUM1 PUF domain R8-VWP (Homo sapiens, UniProt Q14671 828-1176, N1122V;Y1123W;Q1126P). Summed up:
as §1

Assay [4] addresses PUM1 PUF domain R3-PWW (Homo sapiens, UniProt Q14671 828-1176, C935P;R936W;Q939W). Summed up:
as §1

Assay [5] addresses PUM1 PUF domain R5-RKS (Homo sapiens, UniProt Q14671 828-1176, C1007R;R1008K;Q1011S). Summed up:
as §1

Assay [6] addresses PUM1 PUF domain R4-QPS (Homo sapiens, UniProt Q14671 828-1176, N971Q;H972P;Q975S). The procedure, abridged: as §1
Assay [7] deals with T1, PUM1 PUF domain R6-NRI (Homo sapiens, UniProt Q14671 828-1176, Y1044R;Q1047I).
T1 sequence: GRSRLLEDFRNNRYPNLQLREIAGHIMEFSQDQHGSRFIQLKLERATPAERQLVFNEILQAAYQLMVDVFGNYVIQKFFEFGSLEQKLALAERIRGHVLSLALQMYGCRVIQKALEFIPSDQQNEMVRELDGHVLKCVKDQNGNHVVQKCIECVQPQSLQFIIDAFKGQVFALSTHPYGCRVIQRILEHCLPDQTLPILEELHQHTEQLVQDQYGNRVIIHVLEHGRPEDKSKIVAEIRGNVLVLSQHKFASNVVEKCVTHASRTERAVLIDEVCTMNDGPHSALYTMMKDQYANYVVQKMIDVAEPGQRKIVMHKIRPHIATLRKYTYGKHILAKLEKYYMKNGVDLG
The procedure, abridged: as §1

In assay [8] the target is PUM1 PUF domain R3-SRP (Homo sapiens, UniProt Q14671 828-1176, C935S;Q939P). The procedure, abridged:
as §1

Assay [9] has as its target T2, PUM1 PUF domain R6-AFL (Homo sapiens, UniProt Q14671 828-1176, N1043A;Y1044F;Q1047L).
T2 sequence: T1 sequence with N216A, R217F, I220L
Summed up:
as §1

In assay [10] the target is PUM1 PUF domain R5-QMG (Homo sapiens, UniProt Q14671 828-1176, C1007Q;R1008M;Q1011G). The procedure, abridged: as §1
The target in assay [11] is PUM1 PUF domain R5-HLY (Homo sapiens, UniProt Q14671 828-1176, C1007H;R1008L;Q1011Y). The procedure, abridged:
as §1

Assay [12] has as its target PUM1 PUF domain R4-AHP (Homo sapiens, UniProt Q14671 828-1176, N971A;Q975P). Summed up:
as §1

In assay [13] the target is PUM1 PUF domain R7-GGK (Homo sapiens, UniProt Q14671 828-1176, S1079G;N1080G;E1083K). The procedure, abridged:
as §1

Assay [14] addresses PUM1 PUF domain R3-RAV (Homo sapiens, UniProt Q14671 828-1176, C935R;R936A;Q939V). The procedure, abridged: as §1
Assay [15] deals with PUM1 PUF domain R3-RQR (Homo sapiens, UniProt Q14671 828-1176, C935R;R936Q;Q939R). The procedure, abridged:
as §1

Changes are numbered by the printed parent chain.

Turning to “GGCUAGAACUAGUGGAUCCCCCGGCGCCCGGCGGCUCGAGCCCGGGUAAGUGUAAAUUGUCUGCAUGCCGCCGGGCGCCAUGCCUGCAGGUCGACUCUAGAAAACAUG”, the binding signal in assay [1] was 3.23 log2 enrichment (interaction score); in assay [2], 3.49 log2 enrichment (interaction score).

In the case of “GGCUAGAACUAGUGGAUCCCCCGGCGCCCGGCGGCUCGAGCCCGGGUAAGUGUAAAUCGUCUGCAUGCCGCCGGGCGCCAUGCCUGCAGGUCGACUCUAGAAAACAUG”, the binding signal in [1] was 4.44 log2 enrichment (interaction score).

As to “GGCUAGAACUAGUGGAUCCCCCGGCGCCCGGCGGCUCGAGCCCGGGUAAGCGUAAAUAGUCUGCAUGCCGCCGGGCGCCAUGCCUGCAGGUCGACUCUAGAAAACAUG”, the binding signal in [3] was 3.01 log2 enrichment (interaction score).

For “GGCUAGAACUAGUGGAUCCCCCGGCGCCCGGCGGCUCGAGCCCGGGUAAGUGUAAAUAGUCUGCAUGCCGCCGGGCGCCAUGCCUGCAGGUCGACUCUAGAAAACAUG”, the binding signal in assay [3] was 1.71 log2 enrichment (interaction score); in [4] it was 2.43 log2 enrichment (interaction score); in [5] it was 0.56 log2 enrichment (interaction score); in assay [6], 1.44 log2 enrichment (interaction score); in assay [7] it was 4.34 log2 enrichment (interaction score); in [8] it was 5.42 log2 enrichment (interaction score).

In the case of “GGCUAGAACUAGUGGAUCCCCCGGCGCCCGGCGGCUCGAGCCCGGGUAAGUGAAAAUAGUCUGCAUGCCGCCGGGCGCCAUGCCUGCAGGUCGACUCUAGAAAACAUG”, the binding signal in [9] is 4.25 log2 enrichment (interaction score); in assay [7] it was 2.1 log2 enrichment (interaction score).

Regarding “GGCUAGAACUAGUGGAUCCCCCGGCGCCCGGCGGCUCGAGCCCGGGUAAGUGUGAAUAGUCUGCAUGCCGCCGGGCGCCAUGCCUGCAGGUCGACUCUAGAAAACAUG”, the binding signal in [10] was 2.26 log2 enrichment (interaction score).

Consider “GGCUAGAACUAGUGGAUCCCCCGGCGCCCGGCGGCUCGAGCCCGGGUAAGUGUCAAUAGUCUGCAUGCCGCCGGGCGCCAUGCCUGCAGGUCGACUCUAGAAAACAUG”, for which the binding signal in [5] was 3.2 log2 enrichment (interaction score); in [11] it was 3.47 log2 enrichment (interaction score).

As to “GGCUAGAACUAGUGGAUCCCCCGGCGCCCGGCGGCUCGAGCCCGGGUAAGUGUACAUAGUCUGCAUGCCGCCGGGCGCCAUGCCUGCAGGUCGACUCUAGAAAACAUG”, the binding signal in assay [12] was 4.93 log2 enrichment (interaction score).

As for “GGCUAGAACUAGUGGAUCCCCCGGCGCCCGGCGGCUCGAGCCCGGGUAAGUUUAAAUAGUCUGCAUGCCGCCGGGCGCCAUGCCUGCAGGUCGACUCUAGAAAACAUG”, the binding signal in [13] is 3.4 log2 enrichment (interaction score).

Consider “GGCUAGAACUAGUGGAUCCCCCGGCGCCCGGCGGCUCGAGCCCGGGUAAGUGUAUAUAGUCUGCAUGCCGCCGGGCGCCAUGCCUGCAGGUCGACUCUAGAAAACAUG”, for which, in assay [6], the binding signal was 3.86 log2 enrichment (interaction score).

Take “GGCUAGAACUAGUGGAUCCCCCGGCGCCCGGCGGCUCGAGCCCGGGUAAGUGUAAUUAGUCUGCAUGCCGCCGGGCGCCAUGCCUGCAGGUCGACUCUAGAAAACAUG”: the binding signal in assay [14] is 3.5 log2 enrichment (interaction score); in assay [15] it was 3.88 log2 enrichment (interaction score); in assay [8], 1.56 log2 enrichment (interaction score).
